Source: PubChem BioAssay (Tox21)
“And” between values parts separate entries of the source, which are not always exact repeats. Equal entries are not always repeated. Results filed as inconclusive are left out. A call without a number means that no potency is given here. The source holds several records for some structures; these can differ, active in one and inactive in another. The source made the active and inactive calls. Unless noted, calls come from the whole dose curve.

What was measured:
[1] = Nuclear factor erythroid 2-related factor 2/antioxidant responsive element (Nrf2/ARE) small molecule agonists: qHTS cell viability counter screen in human keratinocytes (AID 1919968; active = well fitted curve in the direction sought with a large enough effect in the repeat runs; an effect the other way counts as inactive or inconclusive; note: nearly all actives have a fitted effect of over 55% in size; note: potency is the fitted concentration of half-maximal effect)
How it was run: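 HaCaT ARE reporter line, 1,500 cells/well; 5 h settle, 37 C/5% CO2; cpd in DMSO pinned; 23 h exposure; CellTiter-Fluor, 1 h; fluorescence.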

[2] = target: KiSS-1 receptor (Homo sapiens) (UniProt Q969F8); test: Human kisspeptin (KISS1R) small molecule agonists, calcium flux assay in KISS1R-HEK293 cells (AID 1920064; active = well fitted curve in the direction sought with a large enough effect in the repeat runs; an effect the other way counts as inactive or inconclusive)
How it was run: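 Stable human KISS1R HEK293 line; 18 h plating, 37 C/5% CO2; calcium dye 1 h 37 C; compound pin transfer; kinetic fluorescence Ex/Em 480/540, 3 min.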

[3] = G protein-coupled receptor (GPCR) small molecule agonists, calcium flux assay: HEK293 wild type cell line counter screen (AID 1920065)
How it was run: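 Kinetic fluorescence at Ex/Em 480/540, recorded every second over 3 min, served as the read-out after compound addition. Each compound was tested at 15 concentrations in triplicate on cells pre-loaded with calcium dye for 1 h.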

[4] = p53 small molecule agonists, cell-based qHTS assay with rat liver microsomes (AID 1963578)
How it was run: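 Quantitative HTS of the Tox21 10K library: p53RE-bla cells, rat liver microsomes plus NADPH at 0.5 mg/mL final each, 16 h at 37 C, beta-lactamase fluorescence detection.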

[5] = p53 small molecule agonists, cell-based qHTS assay with human liver microsomes: qHTS cell viability counter screen (AID 1963579); note: nearly all actives have a fitted effect of over 45% in size; note: potency is the fitted concentration of half-maximal effect
How it was run: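 Viability of p53RE-bla cells is measured as CellTiter-Glo luminescence following a 16 h, 37 C incubation with compound, liver microsomes from human donors and NADPH.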

[6] = p53 small molecule agonists, cell-based qHTS assay with rat liver microsomes: qHTS cell viability counter screen (AID 1963580); note: nearly all actives have a fitted effect of over 45% in size
How it was run: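 In HCT-116 cells carrying a p53 response element-bla reporter, compounds were metabolically activated in situ by rat liver microsomes with NADPH over 16 h. Cell ATP content then served as the cytotoxicity measure.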

[7] = p53 small molecule agonists, cell-based qHTS assay: qHTS cell viability counter screen (AID 1963581); note: nearly all actives have a fitted effect of over 45% in size
How it was run: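 HCT-116 p53RE-bla cells, 4,000/well, plated 5 h before compound pin transfer; 16 h at 37 C; bla substrate 2 h RT; then CellTiter-Glo, 30 min RT, luminescence.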

[8] = target: 5-hydroxytryptamine receptor 2A (Homo sapiens) (UniProt P28223); test: 5-hydroxytryptamine receptor 2A (HTR2A) small molecule antagonists, cell-based qHTS assay (AID 1963586); note: nearly all actives have a fitted effect of over 45% in size
How it was run: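 Antagonist-mode intracellular calcium assay: DOI (4 nM) added after 5 min compound pre-incubation at room temperature to dye-loaded HTR2A-CHO cells. Fluorescence followed for 3 min, sampled every second.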

[9] = target: 5-hydroxytryptamine receptor 2A (Homo sapiens) (UniProt P28223); test: 5-hydroxytryptamine receptor 2A (HTR2A) small molecule agonists, cell-based qHTS assay (AID 1963587); note: nearly all actives have a fitted effect of over 30% in size
How it was run: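 HTR2A-CHO cells, plated 18 h at 37 C/5% CO2, dye-loaded 1 h at 37 C; compounds in DMSO added by pin tool (agonist mode). Intracellular calcium flux read as kinetic fluorescence on FDSS over 2 min at 1 s intervals.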

[10] = target: Muscarinic acetylcholine receptor M1 (Homo sapiens) (UniProt P11229); test: Cholinergic receptor muscarinic 1 (CHRM1) small molecule agonists, cell-based qHTS assay (AID 1963589); note: nearly all actives have a fitted effect of over 35% in size
How it was run: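 Human M1 in stable CHO line; 18 h plating, 1 h dye load 37 C; cpd added (agonist mode); Ca2+ fluorescence kinetic read, 1 s intervals; 15 conc, 3 runs.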

[11] = cAMP Responsive Elements (CRE) small molecule agonists, cell-based qHTS assay (AID 1963590)
How it was run: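 HEK 293T CRE-bla, 2,000 cells/well, 18 h preincubation 37 C/5% CO2; cpds (DMSO) pinned, 3 h; LiveBLAzer B/G FRET substrate, 2 h RT.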

[12] = cAMP Responsive Elements (CRE) small molecule antagonists, cell-based qHTS assay (AID 1963591; active = well fitted inhibition curve with a large enough effect in the signal ratio in the repeat runs, not every such curve was filed as active; the % refers to the signal ratio)
How it was run: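 Beta-lactamase reporter read by FRET substrate (LiveBLAzer B/G) after 2 h at room temperature. CRE-bla HEK293T cells had received compound plus 0.25 uM (final) NKH477 for 3 h at 37 °C.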

[13] = target: Beta-2 adrenergic receptor (Homo sapiens) (UniProt P07550); test: Adrenergic beta2 receptor (ADRB2) small molecule antagonists, cell-based qHTS assay (AID 1963592); note: series mostly up to about 92 µM; nearly all actives have a fitted effect of over 50% in size
How it was run: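 Cells (CHO, stable ADRB2 overexpression) incubated 18-20hr at 37C; compounds added from DMSO; agonist mix (1nM isoproterenol, 100uM IBMX, 25uM Ro-20-1724) added; 0.5hr RT; d2-cAMP and anti-cAMP-cryptate added; 1hr RT; 665/615 nm read.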

[14] = target: Beta-2 adrenergic receptor (Homo sapiens) (UniProt P07550); test: Adrenergic beta2 receptor (ADRB2) small molecule agonists, cell-based qHTS assay (AID 1963593);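 note: CHO cells stably overexpressing human ADRB2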
How it was run: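 CHO cells stably over-expressing ADRB2 were plated overnight at 37C, then dosed with compounds plus a stimulation mix containing 100uM IBMX and 25uM Ro-20-1724 for 0.5hr at room temperature. cAMP was measured by HTRF competition, 1hr.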

[15] = target: D(2) dopamine receptor (Homo sapiens) (UniProt P14416); test: Dopamine D2 receptor (DRD2) small molecule antagonists, cell-based qHTS assay (AID 1963595; active = well fitted inhibition curve with a large enough effect in the signal ratio in the repeat runs, with a control signal flat; the % refers to the signal ratio; note: potency is the fitted concentration of half-maximal effect)
How it was run: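 Readout: HTRF cAMP, cAMP-d2 competing with cellular cAMP for anti-cAMP cryptate, read after 1 h. Cells: DRD2-HEK293. Conditions: 0.1 mM Ro20-1724, 12 nM quinpirole, 200 nM NKH477, 30 min RT.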

[16] = p53 small molecule agonists, cell-based qHTS assay (AID 1963582; active = well fitted activation curve with a large enough effect in the signal ratio in the repeat runs, not every such curve was filed as active; the % refers to the signal ratio)
How it was run: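 Reporter line: p53RE-bla. Pre-incubation 5 h, 37 C, 5% CO2; compound (DMSO, pin tool) 16 h, 37 C; B/G FRET substrate 2 h RT; fluorescence intensity read.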

[17] = target: Muscarinic acetylcholine receptor M1 (Homo sapiens) (UniProt P11229); test: Cholinergic receptor muscarinic 1 (CHRM1) small molecule antagonists, cell-based qHTS assay (AID 1963588); note: nearly all actives have a fitted effect of over 40% in size
How it was run: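 CHRM1-CHO calcium-flux assay, antagonist mode. Cells were seeded 18 h, dye-loaded 1 h at 37 C and given compound for 5 min at RT, then acetylcholine was added at 50nM. FDSS fluorescence was read 3 min; 15 concentrations, three runs.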

[18] = target: D(2) dopamine receptor (Homo sapiens) (UniProt P14416); test: Dopamine D2 receptor (DRD2) small molecule agonists, cell-based qHTS assay (AID 1963594); note: nearly all actives have a fitted effect of over 35% in size
How it was run: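 HEK293 cells stably expressing DRD2 were cultured 24 h at 37 C, then given Ro20-1724 (0.1 mM final) and compounds for 10 min at room temperature. NKH477 (200nM) was then added for 30 min. cAMP was read by HTRF.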

[19] = target: Gonadotropin-releasing hormone receptor (Homo sapiens) (UniProt P30968); test: Human gonadotropin-releasing hormone receptor (GnRHR) small molecule agonists, calcium flux assay in GnRHR-HEK293 cells (AID 1920063); note: nearly all actives have a fitted effect of over 35% in size
How it was run: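 GnRHR-HEK293, 1500 cells/well, 18 h 37 C/5% CO2; Ca dye 1 h 37 C; cpd pinned (DMSO), agonist mode; kinetic FL 480/540, 3 min, 1 s reads; 15 conc, n=3.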

[20] = p53 small molecule agonists, cell-based qHTS assay with human liver microsomes (AID 1963577);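 note: p53 response element beta-lactamase reporter cells with liver microsomes plus NADPH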
How it was run: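 HLM-supplemented p53RE-bla reporter assay: 16 h compound exposure at 37 C, microsomes and NADPH each 0.5 mg/mL final, read by fluorescence intensity.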

Sequence of KiSS-1 receptor (Homo sapiens) (Q969F8 whole entry, looked up): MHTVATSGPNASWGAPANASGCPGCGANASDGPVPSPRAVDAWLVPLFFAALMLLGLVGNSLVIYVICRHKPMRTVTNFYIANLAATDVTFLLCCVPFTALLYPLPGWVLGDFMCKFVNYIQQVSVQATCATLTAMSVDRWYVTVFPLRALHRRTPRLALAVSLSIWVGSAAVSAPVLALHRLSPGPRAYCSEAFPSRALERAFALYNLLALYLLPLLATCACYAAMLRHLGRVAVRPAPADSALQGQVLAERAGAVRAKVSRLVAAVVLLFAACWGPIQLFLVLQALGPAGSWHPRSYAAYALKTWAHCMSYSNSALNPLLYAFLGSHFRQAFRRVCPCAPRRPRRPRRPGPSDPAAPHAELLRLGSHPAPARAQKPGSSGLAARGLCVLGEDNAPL
Sequence of Gonadotropin-releasing hormone receptor (Homo sapiens) (P30968 whole entry, looked up): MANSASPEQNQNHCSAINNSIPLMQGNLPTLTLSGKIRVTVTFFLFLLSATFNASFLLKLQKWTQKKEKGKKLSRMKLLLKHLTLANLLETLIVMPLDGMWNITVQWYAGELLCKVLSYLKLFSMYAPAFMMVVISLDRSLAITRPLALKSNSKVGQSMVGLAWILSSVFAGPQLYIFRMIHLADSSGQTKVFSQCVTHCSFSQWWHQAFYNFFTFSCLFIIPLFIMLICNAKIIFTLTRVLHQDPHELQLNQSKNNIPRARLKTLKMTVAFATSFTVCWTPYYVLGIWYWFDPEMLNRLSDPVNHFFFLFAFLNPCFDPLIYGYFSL
Sequence of Muscarinic acetylcholine receptor M1 (Homo sapiens) (P11229 whole entry, looked up): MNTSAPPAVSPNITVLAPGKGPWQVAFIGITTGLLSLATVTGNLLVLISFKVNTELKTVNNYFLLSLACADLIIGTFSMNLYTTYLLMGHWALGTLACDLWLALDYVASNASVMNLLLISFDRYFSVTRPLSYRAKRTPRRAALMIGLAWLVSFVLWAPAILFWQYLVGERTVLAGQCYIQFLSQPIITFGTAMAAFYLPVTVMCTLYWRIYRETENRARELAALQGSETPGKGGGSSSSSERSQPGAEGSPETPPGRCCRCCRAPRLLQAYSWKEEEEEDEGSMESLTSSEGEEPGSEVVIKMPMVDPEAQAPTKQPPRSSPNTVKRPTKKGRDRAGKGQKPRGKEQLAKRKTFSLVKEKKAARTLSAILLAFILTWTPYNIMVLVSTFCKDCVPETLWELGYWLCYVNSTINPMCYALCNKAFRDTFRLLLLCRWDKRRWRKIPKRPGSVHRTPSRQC
Sequence of 5-hydroxytryptamine receptor 2A (Homo sapiens) (P28223 whole entry, looked up): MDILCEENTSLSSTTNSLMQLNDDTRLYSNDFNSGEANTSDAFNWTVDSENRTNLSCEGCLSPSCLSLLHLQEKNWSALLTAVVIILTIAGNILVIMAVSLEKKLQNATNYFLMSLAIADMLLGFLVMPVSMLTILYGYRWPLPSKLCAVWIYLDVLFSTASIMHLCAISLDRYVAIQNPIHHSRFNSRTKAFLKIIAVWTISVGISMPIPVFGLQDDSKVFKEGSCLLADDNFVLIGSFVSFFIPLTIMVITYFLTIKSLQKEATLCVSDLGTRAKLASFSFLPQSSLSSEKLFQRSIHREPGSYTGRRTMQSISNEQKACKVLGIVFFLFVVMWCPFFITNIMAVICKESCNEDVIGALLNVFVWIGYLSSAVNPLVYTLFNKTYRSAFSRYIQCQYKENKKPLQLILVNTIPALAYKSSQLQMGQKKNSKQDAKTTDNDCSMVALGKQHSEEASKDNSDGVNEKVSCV
Sequence of Beta-2 adrenergic receptor (Homo sapiens) (P07550 whole entry, looked up): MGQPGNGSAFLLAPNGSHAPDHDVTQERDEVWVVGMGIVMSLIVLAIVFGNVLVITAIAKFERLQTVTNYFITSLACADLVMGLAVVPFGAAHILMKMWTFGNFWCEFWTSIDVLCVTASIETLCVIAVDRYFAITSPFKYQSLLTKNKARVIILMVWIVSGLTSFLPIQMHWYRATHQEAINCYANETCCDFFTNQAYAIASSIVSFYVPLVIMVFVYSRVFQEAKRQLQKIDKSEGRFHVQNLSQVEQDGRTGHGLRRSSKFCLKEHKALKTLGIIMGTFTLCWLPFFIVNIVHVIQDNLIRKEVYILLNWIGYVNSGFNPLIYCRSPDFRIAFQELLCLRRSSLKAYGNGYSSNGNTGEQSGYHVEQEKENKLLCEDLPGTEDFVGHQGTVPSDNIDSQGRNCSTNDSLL
Sequence of D(2) dopamine receptor (Homo sapiens) (P14416 whole entry, looked up): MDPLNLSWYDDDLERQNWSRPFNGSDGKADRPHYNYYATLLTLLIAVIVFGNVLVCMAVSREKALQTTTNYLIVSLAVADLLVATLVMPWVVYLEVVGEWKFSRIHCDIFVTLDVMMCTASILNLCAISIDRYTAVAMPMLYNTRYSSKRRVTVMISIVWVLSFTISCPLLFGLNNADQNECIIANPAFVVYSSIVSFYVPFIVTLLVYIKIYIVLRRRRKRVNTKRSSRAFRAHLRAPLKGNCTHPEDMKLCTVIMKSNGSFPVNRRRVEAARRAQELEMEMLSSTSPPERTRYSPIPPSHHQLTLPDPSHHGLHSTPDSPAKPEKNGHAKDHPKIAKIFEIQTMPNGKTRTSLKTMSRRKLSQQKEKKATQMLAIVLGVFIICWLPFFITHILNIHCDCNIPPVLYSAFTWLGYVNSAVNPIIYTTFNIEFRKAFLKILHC

SMILES	Potency [1]	Potency [2]	Potency [3]	Potency [4]	Potency [5]	Potency [6]	Potency [7]	Potency [8]	Potency [9]	Potency [10]	Potency [11]	Potency [12]	Potency [13]	Potency [14]	Potency [15]	Potency [16]	Potency [17]	Potency [18]	Potency [19]	Potency [20]
CC(=O)C(=O)O	inactive	inactive	inactive	inactive	inactive	inactive	inactive	inactive	inactive	inactive	inactive	inactive	inactive	inactive	inactive	–	–	–	–	–
Cc1c(C(N)=O)cc([N+](=O)[O-])cc1[N+](=O)[O-]	inactive	inactive	inactive	inactive	inactive	inactive	inactive	inactive	inactive	inactive	inactive	inactive	inactive	inactive	inactive	inactive	inactive	inactive	–	–
CCCCCCCCCC(=O)OC	inactive	inactive	inactive	–	inactive	inactive	inactive	inactive	inactive	inactive	inactive	inactive	–	inactive	inactive	–	inactive	inactive	–	–
O=C(O)CCCCCCCC(=O)O	inactive	inactive	inactive	inactive	inactive	inactive	inactive	inactive	inactive	inactive	inactive	inactive	inactive	–	inactive	inactive	inactive	inactive	inactive	inactive
CCc1cc(C(N)=S)ccn1	inactive	inactive	inactive	inactive	inactive	inactive	inactive	inactive	inactive	inactive	inactive	inactive	inactive	inactive	inactive	inactive	inactive	–	inactive	inactive
O=C(Cl)c1c(Cl)c(Cl)c(C(=O)Cl)c(Cl)c1Cl	inactive	inactive	inactive	inactive	inactive	–	inactive	inactive	inactive	inactive	–	inactive	inactive	inactive	–	inactive	inactive	inactive	–	inactive
O=C(O)Cc1c[nH]c2ccccc12	inactive	inactive	inactive	inactive	–	–	inactive	inactive	inactive	inactive	inactive	inactive	inactive	inactive	inactive	–	inactive	inactive	–	inactive
CCNC(=S)NCC	inactive	inactive	inactive	inactive	inactive	inactive	inactive	–	inactive	inactive	inactive	inactive	inactive	–	inactive	inactive	inactive	inactive	–	inactive
Nc1ccc2c(c1)C(=O)c1ccccc1C2=O	inactive	inactive	inactive	inactive	inactive and 4.08 µM (active)	inactive	inactive	inactive	inactive	–	–	inactive	–	–	–	inactive	inactive	–	inactive	inactive
CCC(Cc1c(I)cc(I)c(N)c1I)C(=O)O (stereo not given)	inactive	inactive	inactive	inactive	inactive	inactive	inactive	–	inactive	inactive	inactive	–	–	inactive	inactive and 10.6 µM (active)	inactive	inactive	inactive	–	inactive
NC(N)=NC(=O)c1nc(Cl)c(N)nc1N	inactive	inactive	inactive	inactive	inactive	inactive	inactive	–	–	–	inactive	inactive	inactive	inactive	inactive	inactive	–	inactive	inactive	inactive
CCCCCCOCCO	inactive	inactive	inactive	inactive	inactive	inactive	inactive	–	inactive	inactive	inactive	inactive	inactive	inactive	inactive	inactive	inactive	inactive	inactive	inactive
C=CC(=O)OCCCC	inactive	inactive	inactive	inactive	inactive	inactive	inactive	inactive	inactive	inactive	inactive	inactive	inactive	–	inactive	–	inactive	inactive	–	inactive
COC(=O)/C=C\C(=O)OC	inactive	inactive	inactive	–	inactive	inactive	inactive	inactive	inactive	inactive	inactive	inactive	inactive	inactive	–	inactive	–	inactive	–	inactive
CC(=O)OC[C@H]1O[C@@](COC(C)=O)(O[C@H]2O[C@H](COC(C)=O)[C@@H](OC(C)=O)[C@H](OC(C)=O)[C@H]2OC(C)=O)[C@@H](OC(C)=O)[C@@H]1OC(C)=O	inactive	inactive	inactive	inactive	inactive	inactive	inactive	inactive	inactive	–	inactive	inactive	inactive	–	inactive	inactive	inactive	inactive	inactive	inactive
C[C@]12CC[C@@H]3c4ccc(O)cc4C[C@@H](CCCCCCCCCS(=O)CCCC(F)(F)C(F)(F)F)[C@H]3[C@@H]1CC[C@@H]2O (stereo not given in full)	inactive and 4.73 µM (active)	inactive	inactive	inactive	inactive	inactive	inactive	inactive	inactive	inactive	inactive	inactive	inactive	–	inactive	inactive	inactive	inactive	inactive	inactive
